HT1080NT lethal = qHTS for induction of synthetic lethality in tumor cells producing 2HG: qHTS for the HT-1080-NT fibrosarcoma cell line; HT-1080-NT fibrosarcoma viability, CellTiter-Glo ATP luminescence, 48 h; hit rate 1.6% among 360,000; Potency, µM (titrated, usually from 46.1 µM), inactives show at the highest dose activity, negative = less viability, actives largely listed as cytotoxic;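 also: NT is the 2HG producing partner of a matched IDH1 knockdown line; potency is read from the fitted curve at half-maximal effect; 0% = DMSO-treated cells and -100% = media-only wells without cells; nearly all actives have a fitted effect of over 55% in size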
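Viability by CellTiter-Glo luminescence after 48 h compound exposure at 37C of HT-1080-NT cells (750/well, RPMI, 5% FBS). % activity scaled between DMSO wells and medium-only wells, then curve-fitted and categorized by curve class.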
IL-1B inflam inh = qHTS for Inhibitors of Inflammasome Signaling: IL-1-beta AlphaLISA Primary Screen | hit rate 4.7% among 360,000 | activity change, % at 57.5 µM | THP-1 LPS/ATP IL-1B secretion, AlphaLISA, 16 h; hits give low values | AID 743279, 2014; in the data active = activity change below about -50%; inconclusive = mostly about -30% to -49%
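THP-1 cells pretreated 1 hr with compounds (up to 57.5 uM final), then stimulated with LPS (250 ng/mL final) plus ATP (1.25 mM final); secreted IL-1B measured by AlphaLISA after 16 hr, decreased signal indicating inhibition.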
HT1080 IDH1KD tx = qHTS for induction of synthetic lethality in tumor cells producing 2HG: qHTS for the HT-1080-IDH1KD cell line; HT-1080 IDH1 knockdown viability, ATP luminescence, 48 h; Potency, µM (titrated, usually from 46.1 µM), for inactives: top-dose activity, negative = toxicity, most hits filed as cytotoxic; hit rate 2% among 360,000; AID 686971, 2013;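 also: potency is read from the fitted curve at half-maximal effect; 0% = DMSO wells and -100% = cell-free medium wells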
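HT-1080-IDH1KD cells (IDH1 knocked down), 750/well in RPMI with 5% FBS, treated with compound 48 h at 37 degrees C. Viability by CellTiter-Glo luminescence, normalised to DMSO and no-cell wells; concentration-response curves classed.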
TDP1 cell noCPT = qHTS for Inhibitors of human tyrosyl-DNA phosphodiesterase 1 (TDP1): qHTS in cells in absence of CPT; hit rate 15% among 420,000; Potency, µM (doses to about 46.2 µM), without a hit: top-dose activity change, negative = growth inhibition, actives largely listed as inhibitors; AID 686978, 2013; DT40 Tdp1-/- hTDP1 cells, no CPT, ATP luminescence, 48 h; also: potency is read from the fitted curve at half-maximal effect; nearly all actives have a fitted effect of over 55% in size
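Growth kinetics read by CellTiter-Glo luminescence after ≥48 hr at 37 °C. Cells: DT40 Tdp1-/- stably carrying human TDP1, 400 per well, compound exposure in the absence of CPT (DMSO vehicle).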
TDP1 cell CPT = qHTS for Inhibitors of human tyrosyl-DNA phosphodiesterase 1 (TDP1): qHTS in cells in presence of CPT; Potency, µM (doses to about 46.2 µM), inactives show top-dose activity change, negative = growth inhibition, usual class: inhibitors; chicken DT40 Tdp1-/-;hTDP1 cells + 20 nM CPT, ATP luminescence, 48 h; hit rate 12% among 420,000; also: potency is read from the fitted curve at half-maximal effect; nearly all actives have a fitted effect of over 55% in size
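Chicken DT40 Tdp1-/- cells stably complemented with human TDP1 were seeded at 400 cells/well in medium containing 20 nM camptothecin, exposed to pin-transferred compounds, and grown at 37 °C for at least 48 hr. Viability was read as ATP luminescence.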
Starred values were filed as active, the others as inactive; ? = inconclusive; / = no result given. Sampled rows, rich in hits. Any-hit rate of the full collection: about 19%. Unless noted, calls follow the shape of the dose curve; as a rule, active = well fitted curve in the direction sought with a large enough effect; inconclusive = small, poorly fitted or top-dose-only effect, or another doubt; inactive = no such curve, though single readings can be large; an effect the other way counts as inactive or inconclusive. Unless noted, % is scaled to controls: 0 for no effect and ±100 for the full control effect.

SMILES | HT1080NT lethal | IL-1B inflam inh | HT1080 IDH1KD tx | TDP1 cell noCPT | TDP1 cell CPT
CN1CCN(c2cc(-c3ccccc3)nc3cc(-c4ccc(F)cc4)nn23)CC1 | -8% | -96* | -1% | 5.8µM* | 4.1µM*
COc1ccccc1CNC(=O)CCCCn1c(=O)c2ccccc2n(Cc2ccccc2F)c1=O | / | / | / | 2.3µM* | 3.7µM*
COc1ccc(Cc2nc3ccc(C(=O)NCc4cccc(C)n4)cc3o2)cc1OC | 2% | ? | 1% | ? | 18µM*
Oc1c(/C=N/Nc2cccc3cccnc23)ccc2ccccc12 | 7% | -14 | 9% | ? | ?
O=C1/C(=C\c2ccco2)SC(=S)N1c1ccccc1 | -1% | -13 | -27% | ? | 5%
O=C(CNCc1ccc(F)cc1)Nc1cc(S(=O)(=O)N2CCOCC2)ccc1Cl | -7% | 0 | -6% | ? | ?
OCCN1CCN(C(=S)Nc2cccc(C(F)(F)F)c2)CC1 | 7% | 3 | 2% | -6% | -12%
CCCOc1ccc2c(C)c(CC(=O)OC)c(=O)oc2c1 | 5% | -18 | -1% | 10µM* | ?
COc1ccc(C2=CSC3=NCCN23)cc1Cl | -15% | ? | -11% | ? | 6%
CCNC(=S)Nc1ccc2c(c1)c(=O)n(C)n2Cc1cccc(C(F)(F)F)c1 | -5% | 13 | -8% | 23µM* | ?
COc1cc2c(cc1OC)CN(C(=O)CN1C(=O)c3ccc([N+](=O)[O-])cc3C1=O)CC2 | -3% | 15 | -1% | -1% | -13%
CC(=O)Nc1cc(-c2ccc(C(=O)NC3CC3)cc2)cn2c(-c3cccc(C(F)(F)F)c3)cnc12 | ? | -53* | 16µM* | 23µM* | ?
O=C(COc1c(F)c(F)c(C(F)(F)F)c(F)c1F)Nc1ccc(N2CCOCC2)c(Cl)c1 | -6% | ? | -6% | ? | ?
O=S(=O)(c1ccccc1)N1CCN(S(=O)(=O)c2ccccc2)CC1 | / | / | / | -1% | 17%
Cc1cccn2cc(COc3ccc(-c4ccccc4)cc3)nc12 | ? | -18 | 18µM* | 12µM* | -20%
COc1ccc(C(=O)CCN2CCCCCC2)cc1 | ? | -4 | 10µM* | 3.2µM* | 3.2µM*
COc1cccc(C2CC(=O)Nc3cc(OC)c(OC)cc32)c1 (stereo unspecified) | -2% | 21 | 9% | -25% | -26%
COC(=O)C[C@@H]1C[C@@H]2c3cc(NS(=O)(=O)c4ccc(F)cc4)ccc3O[C@@H]2[C@H](CO)O1 | 13% | ? | 13% | -30% | 1%
CCc1nc(Nc2ccccc2OC)c2oc3ccccc3c2n1 | -19% | -54* | -21% | ? | ?
O=C(c1ccc(S(=O)(=O)N2CCCC2)cc1)N1CCN(c2cccc(Cl)c2)CC1 | -17% | -26 | -4% | 18µM* | 23µM*
COc1ccc2nc(C)cc(SCC(=O)NNC(=O)COc3ccccc3)c2c1 | 0% | -8 | 8% | ? | ?
CC1CN(c2ccccc2)C(=O)CS1 (stereo unspecified) | 18% | 4 | 18% | 0% | -1%
O=C(NCCCc1cnc[nH]1)NCCCN(Cc1ccc(Cl)cc1)c1ccc(Br)cn1 | / | / | / | 4µM* | 2.2µM*
Cc1cccc(NC2=C(Cl)C(=O)OC2OC(=O)c2ccco2)c1 (stereo unspecified) | ? | -20 | -9% | 21µM* | 21µM*
CCOC(=O)C1(COCc2ccccc2)CCCCC1=O (stereo unspecified) | 9% | 0 | -6% | -22% | 0%
SMILES | HT1080NT lethal | IL-1B inflam inh | HT1080 IDH1KD tx | TDP1 cell noCPT | TDP1 cell CPT
Cc1c(OCC(=O)N[C@@H](Cc2ccccc2)C(=O)O)ccc2c1oc(=O)c1ccccc12 | 10% | -9 | 2% | 10% | 5%
COc1ccc(C(CNc2ccc(S(=O)(=O)N3CCN(C)CC3)cc2[N+](=O)[O-])N(C)C)cc1 (stereo unspecified) | -4% | -12 | 5% | 21µM* | -12%
CC(=O)Nc1ccc(NC(=O)C2CCC(N3C(=O)C4C5C=CC(C6CC56)C4C3=O)CC2)cc1 (stereo unspecified) | -1% | 20 | -2% | -12% | -9%
O=C(OCC(=O)N1CCCc2ccccc21)c1ccc(Cl)nc1 | 2% | 14 | 9% | 0% | -7%
CCNc1ncc2nc(-c3ccc(OC)cc3)c(=O)n(CCc3ccccc3)c2n1 | / | / | / | 5% | -4%
Cc1cccc(N=Nc2ccc(O)c3ncccc23)c1 | ? | 3 | 7.3µM* | 6.5µM* | 7.3µM*
CCOc1ccccc1C(=O)NCC(=O)N1CCN(Cc2ccc3c(c2)OCO3)CC1 | ? | -80* | ? | ? | 29µM*
CCCCC(=O)N(C)c1c(CC)nc2c(OCCC)cccn12 | 1% | 17 | 0% | -23% | -29%
CCCCC(CC)CNC(=O)CCCn1c(=O)[nH]c2ccsc2c1=O (stereo unspecified) | / | / | / | ? | 15µM*
O=c1c2ccccc2c(C=NCCCN2CCOCC2)c(O)n1Cc1ccccc1 | -15% | -8 | -22% | ? | 18µM*
CC(=O)c1ccc(NC(=O)Cn2cnc3nc4c(cc3c2=O)CC(C)CC4)cc1 (stereo unspecified) | / | / | / | -5% | -24%
Cc1ccc(NC(=O)Cc2nn(C)c(=O)c3ccccc23)cc1F | ? | -23 | ? | 2.6µM* | 2.3µM*
Cc1cc(Br)cn2c(Cc3ccsc3)c(-c3ccc(Cl)cc3)nc12 | ? | 89 | ? | 18µM* | 15µM*
COc1ccc(CNc2ncc(-c3ccc(F)cc3)n2C)cc1OC | -10% | -12 | -9% | 23µM* | ?
CCC(C)c1ccc(S(=O)(=O)Nc2cccnc2)cc1 (stereo unspecified) | -9% | 34 | ? | 29µM* | ?
COC(=O)c1cccc(Oc2cccc(C(F)(F)F)c2)n1 | 0% | 42 | 7% | -3% | 7%
CCOC(=O)C1(Cc2ccc(Cl)cc2)CCN(Cc2cn(CC)nc2C)CC1 | -2% | ? | 7% | ? | 16µM*
COc1ccc(S(=O)(=O)N2CCC(C(=O)NCCC(=O)NC3CC3)CC2)cc1 | 3% | 36 | 7% | 18% | -3%
